ALDH1A1 block: blocks purified human ALDH1A1 activity; P00352; Purified ALDH1A1, NADH fluorescence, propionaldehyde substrate; Potency, µM (doses to about 75.3 µM), usual class: inhibitors; 220,000 tested, 7.3% active
Target sequence (P00352 whole entry, looked up): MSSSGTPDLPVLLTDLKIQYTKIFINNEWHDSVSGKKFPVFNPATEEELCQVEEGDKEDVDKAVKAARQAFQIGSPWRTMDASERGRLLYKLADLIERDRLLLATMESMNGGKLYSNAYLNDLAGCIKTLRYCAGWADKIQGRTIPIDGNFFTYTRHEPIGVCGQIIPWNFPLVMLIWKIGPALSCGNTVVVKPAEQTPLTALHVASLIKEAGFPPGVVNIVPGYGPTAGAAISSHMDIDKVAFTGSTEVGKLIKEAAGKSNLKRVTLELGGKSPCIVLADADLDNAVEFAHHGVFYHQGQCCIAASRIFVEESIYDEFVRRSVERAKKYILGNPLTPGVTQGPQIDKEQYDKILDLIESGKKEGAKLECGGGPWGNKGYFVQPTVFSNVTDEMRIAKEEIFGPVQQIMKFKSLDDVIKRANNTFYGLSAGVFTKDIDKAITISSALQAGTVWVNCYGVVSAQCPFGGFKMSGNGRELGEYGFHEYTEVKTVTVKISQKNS
IMPase cell inh: cell-permeable inhibitors of inositol monophosphatase (IMPase) | P97697 | CHO-M1 cells, IP1 accumulation, HTRF TR-FRET ratio | inhibition (IP1 accumulation), % at 46.1 µM | 120,000 tested, under 10 active; active = well fitted curve in the direction sought with a large enough effect in the signal ratio, not every such curve was filed as active; inconclusive = small, poorly fitted or top-dose-only effect, or a change in a side signal; inactive = no such curve, though single readings can be large or run the other way; the % refers to the signal ratio;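 note: cells stimulated with carbachol in lithium chloride buffer; higher means more IMPase inhibition seen as more IP1 and lower FRET ratio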
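Seeded CHO-M1 cells were dosed with compound at up to 46 uM, stimulated with carbachol for 30 min, then lysed in IP-One detection reagents. Higher IP1 lowers the TR-FRET signal.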
HPGD inh: inhibitors of human 15-hydroxyprostaglandin dehydrogenase (HPGD); P15428; purified HPGD, NADH fluorescence kinetic, PGE2 substrate; Potency, µM, hits mostly inhibitors; 150,000 tested, 4.3% active
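NADH formation kinetics: reaction with 30 uM PGE2 and 1 mM NAD+ (final), 20 nM enzyme, Tris-HCl pH 8 with Tween 20, after 15 min compound preincubation at room temperature. Fluorescence change, last versus first of five reads.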
Hits are given with their value; n = inactive; u = inconclusive; x = no result shown; [ ] = dose if it differs, or a comment. In the library only some 9% were active in any assay of this set; here they are far more common. Unless noted, calls come from the whole dose curve; as a rule, active = well fitted inhibition curve with a large enough effect (not every such curve was filed as active); inconclusive = small, poorly fitted or top-dose-only effect, or another doubt; inactive = no such curve, though single readings can be large or run the other way.

SMILES | ALDH1A1 block | IMPase cell inh | HPGD inh
CC(C)NCC#CCOc1ccc(Cl)cc1 | 2.4µM | x | x
Cc1cc(Cl)cc(C)c1OCC(=O)O | n | n | n
Cc1ccc(NC(=O)c2sc3nc4c(c(-c5ccco5)c3c2N)CCC4)cc1 | 4.47µM | n | n
CC(=O)c1c(C)oc2ccc(N(C(=O)Oc3ccccc3)S(=O)(=O)c3ccc(Cl)cc3)cc12 | x | n | x
O=C(O)Cc1c[nH]c2ccc(O)cc12 | u | n | 22.4µM
O=C(COC(=O)CCC(=O)c1cccs1)Nc1ccccc1[N+](=O)[O-] | n | x | x
CC(=O)N1CCC(=NNc2ccc(S(=O)(=O)N3CCOCC3)cc2[N+](=O)[O-])CC1 | n | x | n
O=C(c1cc(C(F)(F)F)cc(C(F)(F)F)c1)N1CCC2(CCCN(Cc3nccs3)C2)CC1 | n | x | n
Cc1cccc(C)c1OC(=O)CSc1nnc(-c2ccccc2O)o1 | u | n | u
CC(C)On1c(SC(C)C)nc2ccccc2c1=O | u | n | n
CC(C)(C)c1ccc(CN2C(=O)CSC2=O)cc1 | n | x | x
Cc1ccc(S(=O)(=O)NNC(=O)c2sccc2-n2cccc2)cc1 | 10µM | n | n
CN(C)c1oc(-c2ccccc2[N+](=O)[O-])nc1C#N | 10µM | x | x
O=C(O)c1ccc(N2CCCCC2)cc1 | n | n | n
CC(NC(=S)Nc1ccccc1Cl)C(c1ccccc1)N1CCOCC1 (stereo unspecified) | 28µM | x | n
COc1ccc(CSc2nnc(C)n2N)cc1Br | n | n | n
CC(C)Oc1cccc(C(=O)C2CCCN(Cc3cnn(C(C)C)c3)C2)c1 (stereo unspecified) | 10µM | x | x
CCOC(=O)C1CCN(Cc2nc3ccccc3c(=O)n2-c2ccc(F)cc2)CC1 | n | n | n
CC(C)(C)NC(=O)CCN(/N=C/c1ccc([N+](=O)[O-])o1)C1=NS(=O)(=O)c2ccccc21 | n | x | n
COc1cc(NC(=O)COC(=O)c2n[nH]c3ccccc23)c(C)cc1[N+](=O)[O-] | n | x | x
CC(=O)C1=C(C)NC(SCC(=O)c2cc(Cl)ccc2Cl)=C(C#N)C1c1ccco1 (stereo unspecified) | 25µM | n | 28µM
O=C(c1cn[nH]c1)c1cc(F)ccc1O | u | n | n
CCC(C)(C)NC(=O)/C=C/c1cccs1 | n | n | n
O=C(Nc1ccc(Cl)c(Cl)c1)N1CCSC1c1ccco1 (stereo unspecified) | 5.01µM | n | 22.4µM
O=C(Nc1c2c(nn1-c1ccccc1)CS(=O)C2)c1ccc(S(=O)(=O)N2CCOCC2)cc1 (stereo unspecified) | n | x | x
SMILES | ALDH1A1 block | IMPase cell inh | HPGD inh
O=S(=O)(c1ccccc1)c1nc(-c2ccco2)oc1NCCN1CCOCC1 | 14µM | n | n
O=[N+]([O-])c1ccc(Sc2cccc3cccnc23)c([N+](=O)[O-])c1 | n | n | n
COc1ccc(CSc2ncn[nH]2)cc1[N+](=O)[O-] | u | x | n
Cc1ccc(C2C(C(=O)c3ccco3)=C(O)C(=O)N2c2nnc(C)s2)cc1 (stereo unspecified) | n | u | n
Cc1ccccc1-n1c(C)nnc1SCC(=O)NCC1CCCO1 (stereo unspecified) | n | n | n
COc1ccc(C(=O)NCC(=O)OCC(=O)N2CC(C)CC(C)C2)cc1 (stereo unspecified) | n | n | n
COc1ccccc1NC(=O)N(Cc1cccs1)Cc1cc2cc3c(cc2[nH]c1=O)OCO3 | u | x | n
Cc1ccc(C)c(N2CCN(C(=O)c3cc4cc5ccc(C)cc5nc4s3)CC2)c1 | x | n | x
COc1cccc(-c2cc(C(=O)N3CCN(C(c4ccccc4)c4ccccc4)CC3)no2)c1 | u | n | n
CC(C)c1ccc(N2C(=O)CC(Sc3nc4ccccc4o3)C2=O)cc1 (stereo unspecified) | 0.71µM | n | u
CC/C(=N\NC(=O)c1ccc(CN(C)S(=O)(=O)c2ccc(C)cc2)cc1)c1ccc(OC(F)F)cc1 | 13µM | x | n
Cc1cc(SCC(=O)c2ccccc2)n2nc(C)nc2n1 | 20µM | n | n
CCn1cc(C(=O)NCCOC)c(=O)c2ccc(C)nc21 | 11µM | n | n
COc1ccccc1OCC(=O)NC1CCCCCC1 | u | u | 10µM
O=c1[nH]c2ccccc2c(O)c1-c1ccccc1[N+](=O)[O-] | n | x | x
NC(=O)C1(N2CCCCC2)CCN(S(=O)(=O)c2cc(Cl)sc2Cl)CC1 | n | x | x
COc1ccc(OC(C)C(=O)N2CCc3ccccc3C2)cc1 (stereo unspecified) | n | n | 25µM
CCOC(=O)N/N=C1/C[C@@H](O)[C@@H](O)[C@@H]2[C@@H]3C(=O)N(Cc4ccccc4)C(=O)[C@H]3CC[C@@H]12 | n[13.5 µM] | x | x
COc1cc(C(=O)N(c2ccc(C)c(C)c2)C2C=CS(=O)(=O)C2)cc(OC)c1OC (stereo unspecified) | n | x | x
Cc1ccc(OCc2nnc(NC(=O)c3ccco3)s2)cc1 | n | n | n
CCOC(=O)c1ccccc1NC(=O)/C=C/c1cc(OC)c(OC)c(OC)c1 | u | n | u
Cc1onc(-c2ccccc2)c1C(=O)OCC(=O)NCc1ccc(F)cc1 | n | x | x
